Reference: PubChem BioAssay (NCI)
This is part of a sample that, as a whole, favours compounds with a hit. Of some 83,000 tested, about 20% had one in any assay.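 Activity criterion: percent growth below 10, measured after cells in 96-well plates were exposed to a single compound concentration for 48 hours.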 Unmarked numbers belong to inactive results. The source made the active and inactive calls.

Key:
Test in all cases: NCI-60 one-dose screen, 48 h (100 = growth as untreated, 0 = no growth, -100 = all killed)
Details in all cases: 10 µM unless noted
[1] = test system: T-47D breast
[2] = test system: BT-549 breast
[3] = test system: MDA-MB-435 melanoma
[4] = test system: SW-620 colon
[5] = test system: MCF7 breast
[6] = test system: HCT-116 colon
[7] = test system: HCC-2998 colon
[8] = test system: KM12 colon

Row | Compound | growth [1] | growth [2] | growth [3] | growth [4] | growth [5] | growth [6] | growth [7] | growth [8]
1 | N=C(N)c1ccc(-c2ccc(-c3ccc(Cl)cn3)s2)cc1 | 55.4% | 82.6% | -52.6% (active) | -28.3% (active) | -44.4% (active) | -67.6% (active) | -61.5% (active) | 1.88% (active)
2 | C=C(C=O)[C@@H]1CC=C(C=O)CC1 | -27.7% (active) | -18.9% (active) | -31.4% (active) | -25.7% (active) | -17.3% (active) | 5.92% (active) | -30% (active) | -36.6% (active)
3 | Cc1c2c(cn1Cc1ccccc1)CCc1cn[nH]c1-2 | 90.3% | 96.5% | 26.8% | 95.8% | 81.5% | 89.5% | 86.1% | 78.8%
4 | CNC1(C#N)CCN(Cc2ccccc2)CC1 | 5.3% (active) | 203% | 95.4% | 105% | 102% | 106% | 106% | 103%
5 | O=c1[nH]c(NCc2nnnn2-c2ccc(Br)cc2)nc2sc3c(c12)CCCC3 | 74.3% | 104% | 97.4% | 93.7% | 92% | 81.2% | 110% | 96.1%
6 | O=C(/C=C/C12c3ccccc3C(c3ccccc31)C1C(=O)N(c3ccc(Cl)cc3)C(=O)C12)c1ccccn1 (stereo not given) | -3.33% (active) | -49.6% (active) | -29.1% (active) | -12.4% (active) | 2.48% (active) | -69.2% (active) | -87.4% (active) | -60.8% (active)
7 | Cl.[Pt].[c-]1ccccc1-c1ccccn1.c1ccc(P(c2ccccc2)C([PH+](c2ccccc2)c2ccccc2)[PH+](c2ccccc2)c2ccccc2)cc1 | 27.8% | 27% | 4.42% (active) | 13.6% | 3.15% (active) | 7.37% (active) | 24.9% | 5.04% (active)
8 | CNC(=O)c1cc(Oc2ccc3nc(Nc4cc(Cl)cc(Cl)c4)ccc3c2)ccn1 | 55.6% | 58.9% | 12.8% | 45.6% | 38.8% | 49% | 74.5% | 30.2%
9 | C=CC(=O)N[C@@H](Cc1ccc(-c2cc(Cl)cc(Cl)c2)cc1)[C@@H](O)[C@H](O)C(=O)O | 96.1% | 91.9% | 102% | 101% | 93.5% | 91.5% | 87.3% | 102%
10 | Cc1cc(-c2ccc(N(C)C)cc2)c2sc(=O)[nH]c2n1 | 67.6% | 74.6% | 4.12% (active) | 38.3% | 28.4% | 50.1% | 77.5% | 39%
11 | CN(C)c1cnccn1 | 75.9% | 73% | 100% | 88.7% | 87.3% | 97.3% | 112% | 103%
12 | Cc1ccc(NSc2ccccc2[N+](=O)[O-])cc1 | 27.3% | 34.1% | -26.2% (active) | 26.9% | 30.4% | 20.3% | 31.4% | 20.3%
13 | COc1cc(CNC(=O)/C=C/C=C/c2ccc3c(c2)OCO3)ccc1OCc1cn(-c2ccc(Cl)c(Cl)c2)nn1 | -4.43% (active) | -8.89% (active) | -18.3% (active) | -33.4% (active) | -46.2% (active) | -30.6% (active) | 51.1% | 1.12% (active)
14 | COc1ccc(/C(C)=C(\c2ccc(Cl)cc2)c2ccc(OCCN3CCCC3)cc2)cc1F | 50.7% | 66.3% | 31.6% | 13.3% | 9.96% (active) | 14.3% | 18.6% | 7.85% (active)
15 | O=S(=O)(Cc1ccccc1)c1nc2ccccc2s1 | 76.4% | 35.8% | 49% | 26.3% | 30.5% | 9.47% (active) | 103% | 93%
16 | Cn1ccnc1C(=O)/C=C/c1ccc(C(=O)Nc2ccc(S(F)(F)(F)(F)F)cc2)cc1 | 27.8% | 39.6% | 39.2% | 12.5% | 12.5% | 3.62% (active) | 5.66% (active) | 16.6%
17 | CN(C)c1ccc(/C=C2\C=C(c3ccccc3)N(CCc3ccccc3)C2=O)cc1 | 82.3% | 71.3% | 95.3% | 61.4% | 60% | 42.2% | 75.5% | 89.8%
18 | COc1ccc(C(=O)/C=C/C23c4ccccc4C(c4ccccc42)C2C(=O)NC(=O)C23)cc1 (stereo not given) | 86.2% | 97.1% | 101% | 110% | 89% | 83.2% | 100% | 97.3%
19 | O[C@H]1CO[C@H]2[C@@H]1OC[C@@H]2Oc1ccc(Nc2nc(Nc3ccc(F)c(Cl)c3)ncc2F)cc1Cl | 110% | 105% | 93.1% | 98.2% | 88.3% | 105% | 101% | 108%
20 | CN(C)c1ccc2cc(-c3ccc(Cl)c(Cl)c3)c(N)nc2c1 | 18.6% | 48.3% | 22.4% | 30.1% | 24.3% | 13.3% | 44.7% | 28.9%
21 | c1ccc2[nH]c(SSc3nc4ncncc4[nH]3)nc2c1 | 46.5% | 46.7% | 19.7% | 36.3% | 9.76% (active) | 20.8% | 18.2% | 15.1%
22 | NC(=S)c1csc(CCNC(=O)c2ccccc2)n1 | 103% | 96.5% | 110% | 105% | 90.7% | 97.6% | 103% | 109%
23 | CCCCCOC(=O)c1ccc(NC(=O)CNCC(C)C)cc1 | 88.8% | 91.8% | 99.2% | 98.5% | 94.3% | 84.9% | 97.9% | 104%
24 | CN(C)c1ccc(-c2cc(-c3ccc(Nc4nc(Nc5ccccc5)nc(Nc5ccc(Cl)cc5)n4)cc3)nc(N)n2)cc1 | 29.3% | 51.4% | 49.2% | 67.9% | 19.1% | 7.76% (active) | -8.31% (active) | 36.6%
25 | COc1cc2c(cc1OC)-c1ccc3cc4c(cc3c1N(CCN1CCCC1)C2)OCO4 | -28.3% (active) | 21.8% | 56.4% | -40.1% (active) | -6.8% (active) | -84.5% (active) | 15.7% | 16.7%
26 | Nc1c(-c2nc3ccccc3c(=O)[nH]2)nnn1-c1ccc(Cl)cc1 | 27.2% | 77.8% | 83.3% | 99.2% | 90% | 78.8% | 104% | 82.8%
27 | Cc1nc(Nc2ccc(NC(=S)Nc3ccccc3)cc2)c2ccccc2n1 | 87.6% | 113% | 112% | 106% | 77.4% | 101% | 104% | 104%
28 | c1ccc(-c2oc3ccccc3c2-c2ccccc2)cc1 | 75.7% | 106% | 99.5% | 105% | 115% | 98.5% | 111% | 104%
29 | Cc1c(C)c2c(c(C)c1NC(=O)/C=C\C(=O)O)CCC(C)(CCCC(C)CCCC(C)CCCC(C)C)O2 (stereo not given) | 54.5% | -58.5% (active) | 50.9% | 30% | 51.2% | 4.08% (active) | 79.8% | 29.2%
30 | O=[N+]([O-])c1cccc(/C=C/c2ccccn2)c1 | 37.9% | 64.8% | 98.4% | 47.7% | 7.24% (active) | 39.6% | 62.2% | 65.9%
